Test results taken from PubChem BioAssay AID1159580 (chemical genetic matrix, 2015).
About 2,000 (36%) of roughly 5,500 compounds were called active. About 18% were inconclusive and are not listed. Rule as the data show it: active = normalized growth mostly below about 0.91 (no sharp cut-off); inconclusive = no clear call, values can overlap the other calls; inactive = mostly above about 0.92. This is one part of the list.

Test: chemical genetic growth profiling, strain panel (AID 1159580);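 also: tested at 20 µM; growth read once vehicle control cultures reached saturation at 30 °C; 1 = growth at the plate median or of vehicle wells; lower values mean less growth of the strain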
Conditions: S. cerevisiae deletion strains, growth OD
[1] = locus YDL101C, strain DUN1, active compounds read low
[2] = locus YHR030C, strain SLT2, active compounds read low

Measured: normalized growth

N#Cc1ccc(Oc2sccc2[N+](=O)[O-])cc1
inactive: locus YAR019C, strain CDC15, active compounds read low 0.937 | locus YBL105C, strain PKC1, active compounds read low 0.978 | locus YBR135W, strain CKS1, active compounds read low 0.946 | locus YBR136W, strain MEC1, active compounds read low 0.971 | locus YBR160W, strain CDC28, active compounds read low 0.992 | locus YDL017W, strain CDC7, active compounds read low 0.985 | locus YDL028C, strain MPS1, active compounds read low 0.978 | [1] 0.959 | locus YDL108W, strain KIN28, active compounds read low 0.97 | locus YDL132W, strain cdc53, active compounds read low 0.942 | locus YDL214C, strain PRR2, active compounds read low 0.901 | locus YDR052C, strain DBF4, active compounds read low 0.975 | locus YDR054C, strain cdc34, active compounds read low 0.907 | locus YDR226W, strain ADK1, active compounds read low 0.98 | locus YDR477W, strain SNF1, active compounds read low 0.888 | locus YER123W, strain YCK3, active compounds read low 0.748 | locus YER133W, strain GLC7, active compounds read low 0.847 | locus YFL009W, strain cdc4, active compounds read low 0.908 | locus YFL029C, strain CAK1, active compounds read low 0.907 | locus YFR003C, strain YPI1, active compounds read low 0.975 | locus YFR019W, strain FAB1, active compounds read low 0.924 | locus YFR028C, strain CDC14, active compounds read low 0.953 | locus YGR040W, strain KSS1, active compounds read low 0.867 | locus YGR052W, strain FMP48, active compounds read low 0.879 | locus YGR092W, strain DBF2, active compounds read low 0.769 | [2] 0.942 | locus YHR079C, strain IRE1, active compounds read low 0.955 | locus YHR082C, strain KSP1, active compounds read low 0.934 | locus YHR205W, strain SCH9, active compounds read low 0.894 | locus YIL147C, strain SLN1, active compounds read low 0.969 | locus YJL095W, strain BCK1, active compounds read low 0.825 | locus YJL128C, strain PBS2, active compounds read low 0.923 | locus YJL157C, strain FAR1, active compounds read low 0.883 | locus YJR016C, strain ILV3, active compounds read low 0.946 | locus YJR066W, strain TOR1 (second series), active compounds read low 0.821 | locus YJR066W, strain TOR1, active compounds read low 0.907 | locus YKL048C, strain ELM1, active compounds read low 0.95 | locus YKL067W, strain YNK1, active compounds read low 0.895 | locus YKL101W, strain HSL1, active compounds read low 0.927 | locus YKL193C, strain SDS22, active compounds read low 0.941 | locus YKL203C, strain TOR2, active compounds read low 0.911 | locus YLR133W, strain CKI1, active compounds read low 0.933 | locus YLR403W, strain SFP1, active compounds read low 0.863 | locus YML070W, strain DAK1, active compounds read low 0.869 | locus YMR001C, strain CDC5, active compounds read low 0.935 | locus YMR205C, strain PFK2 (second series), active compounds read low 0.899 | locus YMR277W, strain FCP1, active compounds read low 0.92 | locus YNL006W, strain LST8, active compounds read low 0.932 | locus YNL020C, strain ARK1, active compounds read low 0.934 | locus YNL161W, strain CBK1, active compounds read low 0.956 | locus YNL183C, strain NPR1, active compounds read low 0.856 | locus YNL207W, strain RIO2, active compounds read low 0.956 | locus YNL222W, strain SSU72, active compounds read low 0.957 | locus YNL307C, strain MCK1 (second series), active compounds read low 0.918 | locus YOL078W, strain AVO1, active compounds read low 0.914 | locus YOL136C, strain PFK27, active compounds read low 0.901 | locus YOR061W, strain CKA2, active compounds read low 0.886 | locus YOR119C, strain RIO1, active compounds read low 0.925 | locus YOR231W, strain MKK1, active compounds read low 0.837 | locus YOR329C, strain SCD5, active compounds read low 0.977 | locus YPL031C, strain PHO85, active compounds read low 0.876 | locus YPL153C, strain RAD53, active compounds read low 0.866 | locus YPL204W, strain HRR25, active compounds read low 0.872 | locus YPL209C, strain IPL1, active compounds read low 0.98 | locus YPL256C, strain CLN2, active compounds read low 1.05 | locus YPR025C, strain CCL1, active compounds read low 0.971 | locus YPR106W, strain ISR1, active compounds read low 0.96 | locus YPR111W, strain DBF20, active compounds read low 0.993 | strain NNK1, active compounds read low 0.971 | strain TSCII, active compounds read low 0.921
active: locus YLR113W, strain HOG1, active compounds read low 0.76

CCOC(=O)c1ccc(Oc2ccc(Cl)cc2Cl)c([N+](=O)[O-])c1
inactive: locus YAL013W, strain DEP1, active compounds read low 1 | locus YBR229C, strain ROT2, active compounds read low 0.993 | [1] 0.992 | locus YDR150W, strain NUM1, active compounds read low 1.01 | locus YEL061C, strain CIN8, active compounds read low 0.959 | locus YGR078C, strain PAC10, active compounds read low 1.01 | [2] 0.883 | locus YHR087W, strain rtc3, active compounds read low 0.998 | locus YJL187C, strain SWE1, active compounds read low 0.99 | locus YJR043C, strain POL32, active compounds read low 0.996 | locus YJR075W, strain HOC1, active compounds read low 0.968 | locus YLR039C, strain RIC1, active compounds read low 1 | locus YLR058C, strain SHM2 (second series), active compounds read low 0.99 | locus YLR085C, strain ARP6, active compounds read low 0.92 | locus YLR262C, strain YPT6, active compounds read low 1.01 | locus YML094W, strain GIM5, active compounds read low 0.975 | locus YMR219W, strain ESC1, active compounds read low 0.997 | locus YMR263W, strain SAP30, active compounds read low 0.996 | locus YNL128W, strain TEP1, active compounds read low 0.987 | locus YNL153C, strain GIM3, active compounds read low 0.998 | locus YNL298W, strain CLA4 (second series), active compounds read low 0.961 | locus YNL322C, strain KRE1, active compounds read low 1 | locus YNR030W, strain Alg12, active compounds read low 0.959 | locus YOL006C, strain TOP1, active compounds read low 0.81 | locus YPL055C, strain LGE1, active compounds read low 0.961 | locus YPL241C, strain CIN2, active compounds read low 0.958 | locus YPR135W, strain CTF4, active compounds read low 0.918
